This is an account of results in PubChem BioAssay (Tox21).

Inconclusive results are not listed. A call without a number means that no potency is given here. A number with no mark means an inactive call. Active and inactive are the calls of the source. The call rests on the fitted dose curve; in most records, active means well fitted curve in the direction sought with a large enough effect in the repeat runs; inconclusive means weak or mixed curves; inactive means no such curve, though single readings can be large; an effect the other way counts as inactive or inconclusive.

A short description of assay [1]: qHTS assay to identify small molecule agonists of the RXR signaling pathway - cell viability counter screen (AID 1159529). Further: series mostly up to about 77 µM; nearly all actives have a fitted effect of over 50% in size. Put shortly: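 Luminescence from CellTiter-Glo (30 min, RT) measured viability in the same wells as the beta-lactamase reporter readout. Cells: GeneBLAzer RXR-alpha HEK 293T, 2% charcoal-stripped FBS. Compound exposure 16 hr, 37 C.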
In general terms: Quantitative high-throughput screening tests each substance at several concentrations.

The nature of assay [2]: qHTS assay to identify small molecule antagonists of the retinoid acid receptor (RAR) signaling pathway - cell viability counter screen (AID 1159551). Further: nearly all actives have a fitted effect of over 35% in size. A digest of the protocol: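 ATP-based viability, C3RL4 cells, 6 h at 37 C with 1 uM final retinol co-added after compound; luminescence read 30 min post CellTiter-Glo, RT.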

Regarding `CN(C(=O)C(Cl)Cl)c1ccc(OC(=O)c2ccco2)cc1`, the Potency result in assay [1] and in assay [2] was “inactive” each time. Regarding `OC(CCCN1CCCCC1)(c1ccccc1)c1ccccc1`, the Potency entry in assay [1] and in assay [2] was “inactive” in each case. Regarding `CN1CCN(c2c(F)cc3c(=O)c(C(=O)O)cn4c3c2OCN4C)CC1`, the activity change, negative = cytotoxicity in assay [1] is 2.53% [at 15.8 µM]. On to `CC(C)(O)c1ccccc1CC[C@@H](SCC1(CC(=O)O)CC1)c1cccc(/C=C/c2ccc3ccc(Cl)cc3n2)c1`, for which the Potency result in assay [1] and in assay [2] was “inactive” in each case.

On to `NC(=O)Nc1ccc(Cl)cc1`, for which the Potency entry in assay [1] is “inactive”. With `C=C(C)C(=O)OCCOC(=O)CC(C)=O`, the Potency entry in assay [1] and in assay [2] was “inactive” in each case. In the case of `CC(=O)Nc1ccccc1C`, the Potency entry in assay [1] and in assay [2] was “inactive” each time. Consider `CO/N=C1\CN(c2nc3c(cc2F)c(=O)c(C(=O)O)cn3C2CC2)CC1CN` (configuration not stated), for which the Potency entry in assay [1] and in assay [2] was “inactive” throughout.

In the case of `CCCCCCCCCOC(C)=O`, the Potency result in assay [1] and in assay [2] was “inactive” in each case. Turning to `CC(N)CN` (configuration not stated), the Potency result in assay [1] and in assay [2] was “inactive” throughout. As for `CCOC(=O)OCC`, the Potency entry in assay [1] and in assay [2] was “inactive” throughout.

As for `CN1Cc2cc(C(=O)N3CCC(C4CCNCC4)CC3)ccc2N[C@@H](CC(=O)O)C1=O`, the Potency entry in assay [1] and in assay [2] was “inactive” throughout. On to `CC(=O)OCC(=O)[C@@]12OC(C)(C)O[C@@H]1C[C@H]1[C@@H]3C[C@H](F)C4=CC(=O)C=C[C@]4(C)[C@@]3(F)[C@@H](O)C[C@@]12C`, for which the Potency result in assay [1] and in assay [2] was “inactive” in each case. Regarding `C=CC(=O)NCOCC(C)C`, the Potency result in assay [1] and in assay [2] was “inactive” each time. Consider `Cc1ccc(S)cc1`, for which the Potency entry in assay [1] and in assay [2] was “inactive” each time.

For `O=C(C(=O)c1ccccc1)c1ccccc1`, the Potency entry in assay [1] and in assay [2] was “inactive” throughout. Regarding `CCc1c2c(nc3ccc(OC(=O)N4CCC(N5CCCCC5)CC4)cc13)-c1cc3c(c(=O)n1C2)COC(=O)[C@]3(O)CC`, the Potency entry in assay [1] and in assay [2] was “inactive” throughout.
